The values below come from PubChem BioAssay (NCATS).

Structures are written as SMILES. “And” between values parts separate entries of the source, which are not always exact repeats. Equal entries are not always repeated. Inconclusive results are not listed. Values without a mark were called inactive. The source made the active and inactive calls. Calls come from the whole dose curve; as a rule, active = well fitted curve in the direction sought with a large enough effect; inconclusive = small, poorly fitted or top-dose-only effect, or another doubt; inactive = no such curve, though single readings can be large; an effect the other way counts as inactive or inconclusive.

Experiment [1] in a line: qHTS of pediatric cancer cell lines to identify multiple opportunities for drug repurposing: Confirmatory screen for Rh41 cells (AID 1347123).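 Note: 48 h compound exposure; nearly all actives have a fitted effect of over 60% in size.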 Note: potency is the fitted concentration of half-maximal effect. As to conditions: Rh41 rhabdomyosarcoma cells, viability/cytotoxicity qHTS; series mostly up to 45.9 µM. A digest of the protocol: (§1)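 Cells (500-1,000/well) in growth media were settled 5 h at 37 degrees C, then given compounds for 48 h. Viability was read as CellTiter-Glo luminescence. Primary runs used MIPE at 11 points (0.78 nM-46 µM) and NPC at 8 points (0.59 nM-46 µM); follow-ups used 11 points.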

Experiment [2] in a line: qHTS of pediatric cancer cell lines to identify multiple opportunities for drug repurposing: Confirmatory screen for RD cells (AID 1347124).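 Note: cells exposed to compound for 48 h before viability readout; nearly all actives have a fitted effect of over 65% in size.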 Note: potency is the fitted concentration of half-maximal effect. As to conditions: RD rhabdomyosarcoma cell viability; series mostly up to 45.9 µM. A digest of the protocol: as §1
Experiment [3] in a line: qHTS of pediatric cancer cell lines to identify multiple opportunities for drug repurposing: Confirmatory screen for Rh18 cells (AID 1347125). Note: nearly all actives have a fitted effect of over 55% in size. Note: potency is the fitted concentration of half-maximal effect. The settings on record: Rh18 rhabdomyosarcoma cells, viability; series mostly up to 45.9 µM. The essentials: as §1
Experiment [4] is described as follows: qHTS of pediatric cancer cell lines to identify multiple opportunities for drug repurposing: Confirmatory screen for Rh30 cells (AID 1347126). Note: nearly all actives have a fitted effect of over 55% in size. Note: potency is the fitted concentration of half-maximal effect. The settings on record: Rh30 rhabdomyosarcoma cell viability; series mostly up to 45.9 µM. The essentials: as §1
The nature of experiment [5]: qHTS of pediatric cancer cell lines to identify multiple opportunities for drug repurposing: Confirmatory screen for Saos-2 cells (AID 1347127). Note: nearly all actives have a fitted effect of over 60% in size. Note: potency is the fitted concentration of half-maximal effect. As to conditions: Saos-2 osteosarcoma cell viability; series mostly up to 45.9 µM. A digest of the protocol: as §1
The nature of experiment [6]: qHTS of pediatric cancer cell lines to identify multiple opportunities for drug repurposing: Confirmatory screen for SK-N-SH cells (AID 1347129).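 Note: cells exposed to compound for 48 h before viability read; nearly all actives have a fitted effect of over 60% in size.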 Note: potency is the fitted concentration of half-maximal effect. The settings on record: SK-N-SH neuroblastoma cell viability; series mostly up to 46.1 µM. A digest of the protocol:
as §1

For experiment [7], the system named is Zika virus NS2B-NS3 protease. Put plainly: Primary screen GU AMC qHTS for Zika virus inhibitors (AID 1347154).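 For activity change, negative = inhibition: 0% = no-inhibitor control and -100% = no-enzyme control.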 Note: nearly all actives have a fitted effect of over 70% in size. Note: potency is the fitted concentration of half-maximal effect. The settings on record: Zika NS2B-NS3 unlinked protease, AMC fluorogenic substrate; series mostly up to 54.1 µM. A digest of the protocol: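 Unlinked Zika NS2B hydrophilic domain/NS3 protease domain noncovalent complex (25 nM final) in 10 mM Tris-HCl pH 8.0, 0.01% Tween 20, with AMC peptide substrate. Fluorescence (ex 340, em 450 nm) change over 15 min, room temperature; percent inhibition fitted to 4-parameter Hill equation.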

Experiment [8] concerns Zika virus NS2B-NS3 protease (unlinked complex). Put plainly: Primary screen GU Rhodamine qHTS for Zika virus inhibitors: Unlinked NS2B-NS3 protease assay (AID 1347159). For activity change, negative = inhibition: % is set by controls: 0 for no effect and ±100 for the full control effect. Note: nearly all actives have a fitted effect of over 60% in size. Note: potency is the fitted concentration of half-maximal effect. The settings on record: Recombinant ZIKV NS2B-NS3 protease, Rhodamine110 substrate fluorescence; series mostly up to 107 µM. The essentials:
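A qHTS format was used, with compound concentrations ranging up to 114 microM. Each compound was preincubated with 25 nM NS2B-NS3 protease, and the substrate was then added at 1.5 microM. Curves were fitted with a 4-parameter Hill model.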

Experiment [9] has as its target Furin (Homo sapiens) (UniProt P09958). Put plainly: Furin counterscreen qHTS for Zika virus inhibitors (AID 1347149).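 For activity change, negative = inhibition: purified recombinant full-length human furin enzyme at 5 nM; fluorescence gain from furin cutting a BOC-RVRR-AMC peptide substrate over 15 min; top concentration of the series differs between compounds; plate controls were no-inhibitor control for no effect and no-enzyme control for full effect.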 Note: nearly all actives have a fitted effect of over 70% in size. Note: potency is the fitted concentration of half-maximal effect. The settings on record: furin enzymatic counterscreen, fluorogenic substrate; series mostly up to 57.5 µM. The essentials:
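Fluorogenic cleavage of BOC-RVRR-AMC (2 microM final, Km ~15 µM) was monitored (ex 340, em 450 nm) at 37C after 15 min RT preincubation of 5 nM furin with compounds in HEPES pH 7.0 buffer with CaCl2 and Triton X-100. Percent inhibition was fitted to a 4-parameter Hill curve.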

Experiment [10] has as its system Zika virus NS2B-NS3 protease (linked construct). As to the kind of experiment: Confirmatory screen NINDS AMC qHTS for Zika virus inhibitors (AID 1347152).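 For activity change, negative = inhibition: AMC fluorescence gain from cleaved Bz-Nle-KRR-AMC substrate over 15 min; top concentration of the series differs between compounds; 0% = no-inhibitor control and -100% = no-enzyme control.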 Note: nearly all actives have a fitted effect of over 70% in size. Note: potency is the fitted concentration of half-maximal effect. As to conditions: Purified linked NS2B-NS3, AMC substrate fluorescence; series mostly up to 56.6 µM. The essentials:
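Linked NS2B-NS3 protease, 1 nM, in 10 mM Tris-HCl pH 8.0, 0.01% Tween 20; compounds preincubated 15 min at room temperature. Nle-KRR-AMC 10 microM (Km 18.3 µM); 15-min fluorescence change (340/450 nm) fitted to 4-parameter Hill.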

Experiment [11] deals with Zika virus NS2B-NS3 protease (unlinked complex). As to the kind of experiment: Confirmatory screen GU AMC qHTS for Zika virus inhibitors (AID 1347153).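 For Potency: enzyme at 25 nM with substrate at 10 µM below its Km of 18.3 µM; potency is the fitted concentration of half-maximal effect.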 Note: nearly all actives have a fitted effect of over 70% in size. As to conditions: Recombinant NS2B-NS3 protease, AMC substrate fluorescence; series mostly up to 57.1 µM. The essentials:
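Fluorescence change (ex 340/em 450 nm) over 15 min, ~20% substrate conversion, normalized to no-inhibitor and no-enzyme controls, then Hill-fitted. Unlinked protease at 25 nM; AMC peptide 10 µM.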

For experiment [12], the system named is Zika virus NS2B-NS3 protease (linked). As to the kind of experiment: 384 well plate NINDS AMC confirmatory qHTS for Zika virus inhibitors (AID 1347163).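 For activity change, negative = inhibition: linked protease at 5 30 or 60 nM final depending on run; fluorescence of AMC released from Ac-VKTGKR-AMC peptide cleaved by the protease; top concentration of the series differs between compounds; 0% = no-inhibitor control and -100% = no-enzyme control.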 Note: nearly all actives have a fitted effect of over 50% in size. Note: potency is the fitted concentration of half-maximal effect. As to conditions: Recombinant NS2B-NS3 protease, Ac-VKTGKR-AMC fluorescence; series mostly up to 100 µM. A digest of the protocol:
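Linked NS2B-NS3 protease (final 5 nM, 30 nM or 60 nM) was preincubated with compounds (final up to 1 mM) for ~15 minutes. Ac-VKTGKR-AMC substrate (final 30 microM) then reacted for 25 minutes at room temperature in the dark. Fluorescence (ex 355/em 460 nm) was normalized to no-enzyme and no-inhibitor controls.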

Experiment [13] concerns Zika virus NS2B-NS3 protease (linked construct). Put plainly: 384 well plate NINDS Rhodamine confirmatory qHTS for Zika virus inhibitors (AID 1347164).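 Note: fluorescence from protease cleavage of Ac-LKRR-rhodamine 110 substrate; potency is the fitted concentration of half-maximal effect; nearly all actives have a fitted effect of over 65% in size.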 As to conditions: rhodamine-110 peptide substrate fluorescence; series mostly up to 2 mM. A digest of the protocol:
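Linked NS2B-NS3 protease (final 5, 30 or 60 nM) preincubated ~15 minutes with compounds, then 10 microM Ac-LKRR-Rhodamine 110 added. Fluorescence (485/538 nm) read after 25 minutes at room temperature, normalized to no-enzyme and no-inhibitor controls.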

The nature of experiment [14]: Vero cells viability qHTS for Zika virus inhibitors (AID 1347167). Note: potency is the fitted concentration of half-maximal effect. As to conditions: cytotoxicity counter-screen (Zika); series mostly up to 45.9 µM. A digest of the protocol: (§2)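 Counter-screen for cytotoxicity of hits from NS2B-NS3 protease qHTS. Overnight-attached cells (2.5 x 10^5 cells/mL, DMEM/4% FBS) were dosed in titration, incubated 24 to 48 hours, then assayed by CellTiter Glo.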

A short description of experiment [15]: HepG2 cells viability qHTS for Zika virus inhibitors (AID 1347168). Note: potency is the fitted concentration of half-maximal effect. As to conditions: Zika counter-screen; series mostly up to 45.9 µM. A digest of the protocol:
as §2

Experiment [16] can be described thus: ZIKV-mCherry secondary qHTS for Zika virus inhibitors (AID 1347158). For activity change, negative = inhibition: top concentration of the series differs between compounds. Note: potency is the fitted concentration of half-maximal effect. The settings on record: Vero cells, ZIKV-mCherry infection imaging, 48-72 h; series mostly up to 49.2 µM. The essentials:
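Vero, 5,000 cells/well, o/n 37 °C; cpd pin-transferred in DMSO; ZIKV-mCherry MOI 1, 48-72 h 37 °C; 32% PFA stock fix, Hoechst; imaged 10x DAPI/mCherry; mCherry+ threshold 450 RFU; % infection.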

For experiment [17], the target named is N-terminal Xaa-Pro-Lys N-methyltransferase 1 (Homo sapiens) (UniProt Q9BV86). As to the kind of experiment: qHTS Assay for Inhibitors of N-terminal methyltransferase 1 (NTMT1): LOPAC validation of the NTMT1 SAHH-coupled ThioGlo3 Assay (AID 1347143). For activity change, negative = inhibition: % is set by controls: 0 for no effect and ±100 for the full control effect. Note: nearly all actives have a fitted effect of over 70% in size. Note: potency is the fitted concentration of half-maximal effect. As to conditions: recombinant NTMT1, SAHH-coupled ThioGlo3 fluorescence; series mostly up to 114 µM. A digest of the protocol:
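Fluorescence read-out (excitation 340nm, emission 450nm) of SAH-derived thiol, measured via SAHH coupling and ThioGlo3, taken immediately and after a 30 min room-temperature reaction, then normalized to the background read. Enzyme: NTMT1 at 125nM; cofactor SAM 100uM in the added reagent.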

For experiment [18], the target named is Lysine-specific demethylase 5B (Homo sapiens) (UniProt Q9UGL1). As to the kind of experiment: Optimization screen for KDM5B Histone Demethylases FDH coupled qHTS against the LOPAC library (AID 1347166). Note: 0% is about no effect. The settings on record: KDM5B demethylation, FDH-coupled NADH fluorescence (FDH is formaldehyde dehydrogenase); series mostly up to 57.5 µM. A digest of the protocol: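 KDM5BDeltaAP (200nM final) preincubated 10 min with compound, then 12.5uM H3K4Me3, 25uM a-ketoglutarate, ascorbate, Fe(II), NAD+ and FDH added; 50mM HEPES pH 7.5, 0.01% Tween-20. NADH fluorescence (340/450 nm) change over 30 min, room temperature.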
Sequence of Lysine-specific demethylase 5B (Homo sapiens) (Q9UGL1 whole entry, looked up): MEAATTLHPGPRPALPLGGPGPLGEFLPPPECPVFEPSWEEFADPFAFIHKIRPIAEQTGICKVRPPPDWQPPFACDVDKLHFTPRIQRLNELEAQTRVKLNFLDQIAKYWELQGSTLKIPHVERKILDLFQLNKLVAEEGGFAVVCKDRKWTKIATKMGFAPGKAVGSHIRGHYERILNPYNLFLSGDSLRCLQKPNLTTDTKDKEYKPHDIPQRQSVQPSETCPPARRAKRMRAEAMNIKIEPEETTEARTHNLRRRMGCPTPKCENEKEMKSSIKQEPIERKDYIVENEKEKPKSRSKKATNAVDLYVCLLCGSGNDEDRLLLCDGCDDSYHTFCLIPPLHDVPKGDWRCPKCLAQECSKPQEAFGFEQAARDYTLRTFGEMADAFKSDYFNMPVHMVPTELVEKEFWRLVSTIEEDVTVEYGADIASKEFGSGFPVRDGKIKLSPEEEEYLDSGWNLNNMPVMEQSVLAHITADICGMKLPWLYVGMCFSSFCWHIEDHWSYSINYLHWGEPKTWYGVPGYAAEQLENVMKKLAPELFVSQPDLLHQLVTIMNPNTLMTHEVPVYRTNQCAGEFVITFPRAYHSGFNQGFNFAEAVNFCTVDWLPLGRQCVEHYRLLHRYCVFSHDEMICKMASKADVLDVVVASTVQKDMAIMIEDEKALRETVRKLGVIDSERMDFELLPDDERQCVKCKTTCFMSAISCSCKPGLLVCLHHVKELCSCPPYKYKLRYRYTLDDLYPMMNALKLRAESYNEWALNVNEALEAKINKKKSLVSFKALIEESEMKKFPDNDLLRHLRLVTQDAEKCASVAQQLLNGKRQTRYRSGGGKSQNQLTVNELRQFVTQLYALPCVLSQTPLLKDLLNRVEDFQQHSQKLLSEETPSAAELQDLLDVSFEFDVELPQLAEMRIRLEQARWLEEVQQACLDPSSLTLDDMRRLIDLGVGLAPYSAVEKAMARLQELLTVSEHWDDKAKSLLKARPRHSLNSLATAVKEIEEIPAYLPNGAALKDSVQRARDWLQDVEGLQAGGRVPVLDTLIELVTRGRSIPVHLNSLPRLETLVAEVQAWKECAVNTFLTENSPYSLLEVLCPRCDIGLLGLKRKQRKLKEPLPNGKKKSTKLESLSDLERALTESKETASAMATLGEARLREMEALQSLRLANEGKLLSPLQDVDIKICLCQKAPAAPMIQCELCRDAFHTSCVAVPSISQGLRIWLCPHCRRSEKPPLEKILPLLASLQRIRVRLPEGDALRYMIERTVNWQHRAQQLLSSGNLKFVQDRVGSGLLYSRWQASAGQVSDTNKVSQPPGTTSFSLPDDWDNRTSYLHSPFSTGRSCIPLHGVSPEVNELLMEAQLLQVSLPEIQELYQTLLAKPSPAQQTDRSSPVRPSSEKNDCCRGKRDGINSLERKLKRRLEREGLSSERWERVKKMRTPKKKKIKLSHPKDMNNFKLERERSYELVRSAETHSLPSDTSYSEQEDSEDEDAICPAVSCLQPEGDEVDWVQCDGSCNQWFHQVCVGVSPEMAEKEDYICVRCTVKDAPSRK

Sequence of Furin (Homo sapiens) (P09958 whole entry, looked up): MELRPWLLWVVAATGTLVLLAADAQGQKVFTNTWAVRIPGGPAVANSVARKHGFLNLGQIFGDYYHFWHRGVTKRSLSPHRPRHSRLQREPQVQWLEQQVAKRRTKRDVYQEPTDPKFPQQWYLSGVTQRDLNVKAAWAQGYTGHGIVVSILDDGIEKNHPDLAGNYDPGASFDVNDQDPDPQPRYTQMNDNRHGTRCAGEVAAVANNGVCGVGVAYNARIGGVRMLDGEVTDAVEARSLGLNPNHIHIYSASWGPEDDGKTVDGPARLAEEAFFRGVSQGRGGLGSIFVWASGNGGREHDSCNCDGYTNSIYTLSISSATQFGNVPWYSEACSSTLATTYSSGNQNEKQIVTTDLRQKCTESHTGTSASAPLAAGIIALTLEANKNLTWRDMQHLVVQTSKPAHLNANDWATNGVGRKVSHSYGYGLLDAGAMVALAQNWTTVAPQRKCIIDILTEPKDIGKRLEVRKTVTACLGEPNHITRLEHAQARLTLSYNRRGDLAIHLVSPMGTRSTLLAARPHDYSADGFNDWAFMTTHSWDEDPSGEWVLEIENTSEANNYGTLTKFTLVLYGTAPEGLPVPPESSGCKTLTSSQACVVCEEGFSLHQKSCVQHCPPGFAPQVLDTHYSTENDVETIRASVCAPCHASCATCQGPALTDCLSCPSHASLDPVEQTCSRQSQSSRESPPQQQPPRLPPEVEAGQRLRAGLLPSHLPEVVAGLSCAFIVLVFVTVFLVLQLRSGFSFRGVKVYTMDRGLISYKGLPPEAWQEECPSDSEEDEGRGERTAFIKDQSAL
Sequence of N-terminal Xaa-Pro-Lys N-methyltransferase 1 (Homo sapiens) (Q9BV86 whole entry, looked up): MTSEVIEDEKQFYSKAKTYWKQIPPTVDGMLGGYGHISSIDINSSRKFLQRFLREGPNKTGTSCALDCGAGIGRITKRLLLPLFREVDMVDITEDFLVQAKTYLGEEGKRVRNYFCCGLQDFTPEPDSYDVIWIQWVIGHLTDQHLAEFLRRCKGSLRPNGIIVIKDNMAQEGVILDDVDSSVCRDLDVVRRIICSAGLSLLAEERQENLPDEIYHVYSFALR

For the compound `CCN(CCO)CCCC(C)Nc1ccnc2cc(Cl)ccc12` (configuration not stated), the Potency result in [1], in [2], in experiment [3], in experiment [4], in experiment [5] and in [6] was “inactive” in each case. The Potency result in [7] was “inactive”. In addition, the activity change, negative = inhibition in [8] was 15.4% [at 11.5 µM].

With `CS(=O)(=O)OCCCCOS(C)(=O)=O`, the Potency result in [1], in [2], in experiment [3], in [4], in experiment [6] and in [7] was “inactive” throughout.

As for `Clc1ccc(C(Cn2ccnc2)OCc2ccsc2Cl)c(Cl)c1` (configuration not stated), the figures for the Potency in [3] and in experiment [5] were 14.7 µM (active) and 10.4 µM (active), respectively. The Potency entry in experiment [4] and in experiment [7] was “inactive” each time.

With `COc1cc(C(C)=O)ccc1OCCCN1CCC(c2noc3cc(F)ccc23)CC1`, the Potency in [1] was 18.5 µM (active). The Potency entry in experiment [2], in [3], in experiment [5], in [6] and in experiment [7] was “inactive” in each case.

Regarding `Clc1ccc(C(Cn2ccnc2)OCc2ccc(Sc3ccccc3)cc2)c(Cl)c1` (configuration not stated), the Potency result in [3] and in experiment [7] was “inactive” throughout.

Consider `Cc1c(C(=O)NN2CCCCC2)nn(-c2ccc(Cl)cc2Cl)c1-c1ccc(Cl)cc1`, for which the values for the Potency in experiment [1] and in [5] were 18.5 µM (active) and 20.8 µM (active), respectively. Also, the Potency result in [2], in experiment [6] and in experiment [7] was “inactive” throughout.

Consider `CN(C)c1ccc(O)c2c1C[C@H]1C[C@H]3[C@H](N(C)C)C(=O)C(C(N)=O)=C(O)[C@@]3(O)C(=O)C1=C2O`, for which the Potency entry in experiment [1], in experiment [2], in [3], in [5], in [9] and in experiment [10] was “inactive” each time. Moreover, the Potency result in experiment [11], in experiment [14] and in experiment [15] was “inactive” throughout. The figures for the Potency in experiment [6], in experiment [12] and in experiment [13] were 11.8 µM (active), 141 µM (active) and 89.1 µM (active), respectively.

As for `Cc1nc(Nc2ncc(C(=O)Nc3c(C)cccc3Cl)s2)cc(N2CCN(CCO)CC2)n1`, the Potency in experiment [1] was 2.61 µM (active); in experiment [3], 0.208 µM (active); in experiment [4] it was 0.414 µM (active); in [6], 4.18 µM (active); in experiment [9], 50.1 µM (active); in [14], 282 µM (active). Further, in [15], the Potency was 79.4 µM (active). For the same compound, the Potency entry in [2], in experiment [5], in experiment [7], in experiment [16], in [8] and in [12] was “inactive” throughout.

Consider `Nc1nc(Cl)nc2c1ncn2[C@H]1C[C@H](O)[C@@H](CO)O1`, for which the Potency entry in experiment [1], in experiment [3], in experiment [4], in experiment [5] and in [7] was “inactive” throughout.

For the compound `CN(C)c1ccc2nc3ccc(=[N+](C)C)cc-3sc2c1`, the Potency was 2.61 µM (active) in experiment [1]; 14.7 µM (active) in experiment [2]; 6.57 µM (active) in experiment [3]; 1.17 µM (active) in [4]; 1.17 µM (active) in experiment [5]; 4.18 µM (active) in [6]. Moreover, in experiment [7], the Potency result is “inactive”.

As for `O=C(CCc1ccc(O)cc1)c1c(O)cc(O)cc1O`, the Potency entry in experiment [1], in experiment [2], in [3], in experiment [4], in [5] and in experiment [6] was “inactive” in each case.

For the compound `CCN(CC)CCOc1ccc(Nc2ncc3cc(-c4c(Cl)cccc4Cl)c(=O)n(C)c3n2)cc1`, the Potency is 9.27 µM (active) in [1]; 2.33 µM (active) in experiment [2]; 14.7 µM (active) in [3]; 7.37 µM (active) in experiment [4]; 1.47 µM (active) in experiment [5]; 0.833 µM (active) in experiment [6]. Moreover, in experiment [7], the Potency entry was “inactive”.

For `C=C(c1ccc(C(=O)O)cc1)c1cc2c(cc1C)C(C)(C)CCC2(C)C`, the Potency entry in experiment [1], in experiment [2], in [3], in experiment [6], in experiment [9] and in experiment [15] was “inactive” each time. The Potency in experiment [10] is 19.2 µM (active); in [11] it was 19.2 µM (active) and 21.5 µM (active); in experiment [7], 9.61 µM (active) and 14.4 µM (active); in [16], 7.08 µM (active); in experiment [8] it was 3.16 µM (active); in experiment [12], 22.4 µM (active). In experiment [13], the Potency was 7.94 µM (active).

`C[C@H](Cc1ccc(O)c(O)c1)[C@@H](C)Cc1ccc(O)c(O)c1`: the Potency in [17] is 10 µM (active).

`CC1(C)C(=O)N(CCN2CCC(C(=O)c3ccc(F)cc3)CC2)c2ccccc21`: the Potency entry in experiment [2], in experiment [3], in experiment [4], in experiment [5], in [17] and in [7] was “inactive” in each case. Also, the outcome in experiment [18] was inactive.
